Results from PubChem BioAssay (EPA / NIEHS).
Inconclusive results are not listed. The source made the active and inactive calls. How the source made its calls: active means hit-call score of the fitted dose curve at least 0.9, where 1 is the maximum; inconclusive means response in the unintended direction; inactive means score below 0.9.

Assays:
[1] = molecular target: rat Neurokinin-1 Receptor (NK1), Tacr1 (gene 24807) (UniProt P14600); test: NVS_GPCR_rNK1: NovaScreen (NVS) G Protein-Coupled Receptor Assay for rat Neurokinin-1 Receptor (NK1) (AID 2283309)
Chain of rat Neurokinin-1 Receptor (NK1), Tacr1 (gene 24807) (P14600 whole entry, looked up): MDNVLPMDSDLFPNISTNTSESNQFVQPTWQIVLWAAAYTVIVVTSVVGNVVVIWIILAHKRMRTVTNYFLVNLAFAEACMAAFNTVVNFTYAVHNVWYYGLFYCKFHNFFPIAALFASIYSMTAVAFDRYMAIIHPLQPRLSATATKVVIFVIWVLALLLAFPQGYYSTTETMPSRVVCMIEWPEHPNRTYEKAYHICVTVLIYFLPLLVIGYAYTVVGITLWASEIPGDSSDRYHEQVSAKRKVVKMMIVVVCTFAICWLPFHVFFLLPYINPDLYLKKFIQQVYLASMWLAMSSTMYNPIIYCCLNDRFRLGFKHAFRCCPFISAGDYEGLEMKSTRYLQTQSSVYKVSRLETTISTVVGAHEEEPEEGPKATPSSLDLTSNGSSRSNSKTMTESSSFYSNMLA
Summary of the method: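 Rat submaxillary gland membranes; radioligand displacement read by filter-based scintillation counting after 1 h. Primary screen in duplicate at 25 uM; actives retested in concentration series; loss of binding fitted versus DMSO.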

[2] = molecular target: human Neonicotinoid receptor (NNR), CHRNA2 (gene 1135) (UniProt Q15822); test: NVS_LGIC_hNNR_NBungSens: NovaScreen (NVS) Ligand-Gated Ion Channel Assay for human Neonicotinoid receptor (NNR) (AID 2283313)
Chain of human Neonicotinoid receptor (NNR), CHRNA2 (gene 1135) (Q15822 whole entry, looked up): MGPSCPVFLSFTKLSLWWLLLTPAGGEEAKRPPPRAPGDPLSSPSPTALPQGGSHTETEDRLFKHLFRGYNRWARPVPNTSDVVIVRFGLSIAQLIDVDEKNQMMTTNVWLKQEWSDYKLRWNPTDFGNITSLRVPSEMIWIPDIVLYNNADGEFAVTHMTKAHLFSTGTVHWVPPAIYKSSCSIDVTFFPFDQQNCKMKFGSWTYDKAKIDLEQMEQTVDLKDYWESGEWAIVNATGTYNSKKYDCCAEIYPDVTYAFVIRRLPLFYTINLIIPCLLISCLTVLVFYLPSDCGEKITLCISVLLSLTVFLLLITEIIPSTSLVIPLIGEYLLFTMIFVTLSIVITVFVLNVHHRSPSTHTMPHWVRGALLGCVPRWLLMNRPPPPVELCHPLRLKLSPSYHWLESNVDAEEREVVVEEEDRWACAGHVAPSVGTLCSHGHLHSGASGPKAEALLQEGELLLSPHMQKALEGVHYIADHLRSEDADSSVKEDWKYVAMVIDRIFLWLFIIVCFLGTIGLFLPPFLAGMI
Summary of the method: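 Radioligand displacement on human neuroblastoma membranes, 2 h, filter-based scintillation counting. Primary screen in duplicate at 25 uM; chemicals passing threshold (e.g. 30% inhibition) run singleton concentration-response to 50 uM; loss of binding fitted versus DMSO.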

[3] = molecular target: rat Neonicotinoid receptor (NNR), Chrna7 (gene 25302) (UniProt Q05941); test: NVS_LGIC_rNNR_BungSens: NovaScreen (NVS) Ligand-Gated Ion Channel Assay for rat Neonicotinoid receptor (NNR) (AID 2283315)
Chain of rat Neonicotinoid receptor (NNR), Chrna7 (gene 25302) (Q05941 whole entry, looked up): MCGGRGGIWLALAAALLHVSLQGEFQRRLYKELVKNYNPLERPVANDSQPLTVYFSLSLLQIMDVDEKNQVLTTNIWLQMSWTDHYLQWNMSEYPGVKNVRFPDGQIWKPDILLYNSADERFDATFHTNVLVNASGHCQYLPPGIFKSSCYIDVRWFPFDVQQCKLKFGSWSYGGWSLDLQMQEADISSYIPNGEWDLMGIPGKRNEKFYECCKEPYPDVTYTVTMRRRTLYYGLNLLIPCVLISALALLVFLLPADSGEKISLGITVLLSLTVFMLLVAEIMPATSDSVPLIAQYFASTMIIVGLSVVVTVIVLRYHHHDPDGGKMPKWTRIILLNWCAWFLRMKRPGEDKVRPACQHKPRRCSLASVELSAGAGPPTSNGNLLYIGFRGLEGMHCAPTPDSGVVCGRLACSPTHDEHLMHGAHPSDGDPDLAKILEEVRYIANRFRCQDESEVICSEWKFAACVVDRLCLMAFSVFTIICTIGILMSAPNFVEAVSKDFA
Method: NVS_LGIC_rNNR_BungSens is a biochemical, single-readout assay that uses extracted gene-proteins from Rat cortical membranes in a tissue-based cell-free assay. Measurements were taken 2.5 hours after chemical dosing in a 48-well plate.NVS_LGIC_rNNR_BungSens is one of one assay component(s) measured or calculated from the NVS_LGIC_rNNR_BungSens assay. It is designed to make measurements of radioligand binding, a form of binding reporter, as detected with scintillation counting signals by Filter-based radiodetection technology.Data from the assay component NVS_LGIC_rNNR_BungSens was analyzed into 1 assay endpoint. This assay endpoint, NVS_LGIC_rNNR_BungSens, was analyzed in the positive analysis fitting direction relative to DMSO as the negative control and baseline of activity. Using a type of binding reporter, loss-of-signal activity can be used to understand changes in the binding as they relate to the gene Chrna7. Furthermore, this assay endpoint can be referred to as a primary readout, because the performed assay has only produced 1 assay endpoint. To generalize the intended target to other relatable targets, this assay endpoint is annotated to the ion channel intended target family, where the subfamily is ligand-gated ion channel.
Binding assays used specific radioligands (tritiated, iodinated) with non-radioactive competitive displacement ligands in agonist or antagonist protocols (as indicated) and various reference compounds and inhibitors to titrate specific binding to receptors and transporters. Most enzyme assays (CYPs, kinases, phosphatases, proteases, HDACs) used recombinant protein and specific substrates (fluorescence mostly, some colorimetric and radioactive) and inhibitors, followed by a biochemical separation of substrate and product. All assays for the biochemical HTS were initially run in duplicate at a single concentration (10 uM for CYP450 assays and 25 uM for all others). […] Each assay was run with positive and negative controls, and concurrent controls on every plate. […]

[4] = molecular target: rat Opioid Receptor, Non-selective Binding, Oprm1 (gene 25601) (UniProt P33535); test: NVS_GPCR_rOpiate_NonSelective: NovaScreen (NVS) G Protein-Coupled Receptor Assay for rat Opioid Receptor, Non-selective Binding (AID 2283318)
Chain of rat Opioid Receptor, Non-selective Binding, Oprm1 (gene 25601) (P33535 whole entry, looked up): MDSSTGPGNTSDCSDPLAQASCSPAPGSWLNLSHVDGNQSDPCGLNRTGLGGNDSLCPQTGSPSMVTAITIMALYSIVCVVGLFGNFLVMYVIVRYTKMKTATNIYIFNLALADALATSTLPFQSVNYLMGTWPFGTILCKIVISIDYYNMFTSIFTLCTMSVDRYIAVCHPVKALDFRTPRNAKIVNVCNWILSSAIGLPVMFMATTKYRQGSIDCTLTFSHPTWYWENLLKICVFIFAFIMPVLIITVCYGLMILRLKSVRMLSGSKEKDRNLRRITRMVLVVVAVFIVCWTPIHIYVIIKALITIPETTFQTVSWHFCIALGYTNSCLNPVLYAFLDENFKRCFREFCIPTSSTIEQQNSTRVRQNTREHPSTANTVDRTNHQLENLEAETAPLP
Summary of the method: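 Rat forebrain membranes, cell-free radioligand binding with filter-based scintillation counting, read 1.5 h after dosing. Primary screen in duplicate at 25 uM; actives retested in concentration series. Loss of signal versus DMSO baseline scored.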

[5] = molecular target: rat Somatostatin Receptor (SST), Sstr1 (gene 25033) (UniProt P28646); test: NVS_GPCR_rSST: NovaScreen (NVS) G Protein-Coupled Receptor Assay for rat Somatostatin Receptor (SST) (AID 2283314)
Chain of rat Somatostatin Receptor (SST), Sstr1 (gene 25033) (P28646 whole entry, looked up): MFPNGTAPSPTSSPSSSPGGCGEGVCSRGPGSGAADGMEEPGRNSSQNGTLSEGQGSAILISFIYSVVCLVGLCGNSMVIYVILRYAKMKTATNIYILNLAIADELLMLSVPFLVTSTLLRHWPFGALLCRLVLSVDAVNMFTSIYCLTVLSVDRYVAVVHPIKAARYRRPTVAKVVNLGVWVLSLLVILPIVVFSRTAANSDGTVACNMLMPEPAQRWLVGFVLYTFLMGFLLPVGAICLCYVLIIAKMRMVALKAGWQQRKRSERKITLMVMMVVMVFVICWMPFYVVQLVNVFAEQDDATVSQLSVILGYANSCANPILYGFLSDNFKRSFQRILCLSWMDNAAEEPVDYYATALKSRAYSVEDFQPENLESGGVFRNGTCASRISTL
Summary of the method: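 Rat forebrain membranes; radioligand displacement read by filter-based scintillation counting 1 h after dosing. Primary screen in duplicate at 25 uM. Actives (e.g., 30% inhibition) were rerun as concentration-response to 50 uM max and fitted against DMSO.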

[6] = molecular target: rat Neurotensin Receptor (NTS), Ntsr1 (gene 366274) (UniProt P20789); test: NVS_GPCR_rNTS: NovaScreen (NVS) G Protein-Coupled Receptor Assay for rat Neurotensin Receptor (NTS) (AID 2283308)
Chain of rat Neurotensin Receptor (NTS), Ntsr1 (gene 366274) (P20789 whole entry, looked up): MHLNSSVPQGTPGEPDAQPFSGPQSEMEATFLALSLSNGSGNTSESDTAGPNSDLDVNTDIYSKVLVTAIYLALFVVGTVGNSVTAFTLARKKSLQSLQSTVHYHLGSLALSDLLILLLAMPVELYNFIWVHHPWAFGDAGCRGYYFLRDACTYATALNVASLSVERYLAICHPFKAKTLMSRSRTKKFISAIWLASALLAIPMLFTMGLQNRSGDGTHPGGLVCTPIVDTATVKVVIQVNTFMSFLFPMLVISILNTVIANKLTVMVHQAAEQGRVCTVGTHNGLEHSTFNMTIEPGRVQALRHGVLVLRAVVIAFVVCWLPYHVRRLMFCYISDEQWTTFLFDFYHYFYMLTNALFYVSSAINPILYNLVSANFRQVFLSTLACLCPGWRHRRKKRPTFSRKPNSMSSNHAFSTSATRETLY
Method: NVS_GPCR_rNTS is a biochemical, single-readout assay that uses extracted gene-proteins from Rat forebrain membranes in a tissue-based cell-free assay. Measurements were taken 1 hour after chemical dosing in a 48-well plate.NVS_GPCR_rNTS is one of one assay component(s) measured or calculated from the NVS_GPCR_rNTS assay. It is designed to make measurements of radioligand binding, a form of binding reporter, as detected with scintillation counting signals by Filter-based radiodetection technology.Data from the assay component NVS_GPCR_rNTS was analyzed into 1 assay endpoint. This assay endpoint, NVS_GPCR_rNTS, was analyzed in the positive analysis fitting direction relative to DMSO as the negative control and baseline of activity. […] Furthermore, this assay endpoint can be referred to as a primary readout, because the performed assay has only produced 1 assay endpoint. […]
Binding assays used specific radioligands (tritiated, iodinated) with non-radioactive competitive displacement ligands in agonist or antagonist protocols (as indicated) and various reference compounds and inhibitors to titrate specific binding to receptors and transporters. Most enzyme assays (CYPs, kinases, phosphatases, proteases, HDACs) used recombinant protein and specific substrates (fluorescence mostly, some colorimetric and radioactive) and inhibitors, followed by a biochemical separation of substrate and product. […]

[7] = molecular target: rat Neurokinin-3 Receptor (NK3), Tacr3 (gene 24808) (UniProt P16177); test: NVS_GPCR_rNK3: NovaScreen (NVS) G Protein-Coupled Receptor Assay for rat Neurokinin-3 Receptor (NK3) (AID 2283310)
Chain of rat Neurokinin-3 Receptor (NK3), Tacr3 (gene 24808) (P16177 whole entry, looked up): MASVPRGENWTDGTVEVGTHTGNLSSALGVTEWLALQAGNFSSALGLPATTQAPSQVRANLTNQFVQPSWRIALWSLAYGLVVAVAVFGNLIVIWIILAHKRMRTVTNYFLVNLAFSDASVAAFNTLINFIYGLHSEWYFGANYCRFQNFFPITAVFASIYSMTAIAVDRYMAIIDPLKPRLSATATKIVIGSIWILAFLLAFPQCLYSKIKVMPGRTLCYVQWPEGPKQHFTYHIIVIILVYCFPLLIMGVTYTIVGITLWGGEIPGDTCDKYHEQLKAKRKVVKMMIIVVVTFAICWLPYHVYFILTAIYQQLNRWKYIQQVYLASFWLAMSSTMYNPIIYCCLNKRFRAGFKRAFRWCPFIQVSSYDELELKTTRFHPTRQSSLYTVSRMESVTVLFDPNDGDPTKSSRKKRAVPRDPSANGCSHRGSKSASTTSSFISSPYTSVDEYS
Summary of the method: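 Rat cortical membranes; radioligand binding with filtration and scintillation counting, 2 h after dosing. Primary screen in duplicate at 25 uM, then concentration-response up to 50 uM; loss of binding signal relative to DMSO.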

[8] = molecular target: rat Opioid Receptor, Non-selective Sodium (Na+) Binding, Oprm1 (gene 25601) (UniProt P33535); test: NVS_GPCR_rOpiate_NonSelectiveNa: NovaScreen (NVS) G Protein-Coupled Receptor Assay for rat Opioid Receptor, Non-selective Sodium (Na+) Binding (AID 2283311)
Chain of rat Opioid Receptor, Non-selective Sodium (Na+) Binding, Oprm1 (gene 25601) (P33535 whole entry, looked up): as the sequence (P33535 whole entry, looked up) above
Method: NVS_GPCR_rOpiate_NonSelectiveNa is a biochemical, single-readout assay that uses extracted gene-proteins from Rat forebrain membranes in a tissue-based cell-free assay. Measurements were taken 1.5 hours after chemical dosing in a 48-well plate.NVS_GPCR_rOpiate_NonSelectiveNa is one of one assay component(s) measured or calculated from the NVS_GPCR_rOpiate_NonSelectiveNa assay. It is designed to make measurements of radioligand binding, a form of binding reporter, as detected with scintillation counting signals by Filter-based radiodetection technology.Data from the assay component NVS_GPCR_rOpiate_NonSelectiveNa was analyzed into 1 assay endpoint. This assay endpoint, NVS_GPCR_rOpiate_NonSelectiveNa, was analyzed in the positive analysis fitting direction relative to DMSO as the negative control and baseline of activity. Using a type of binding reporter, loss-of-signal activity can be used to understand changes in the binding as they relate to the gene Oprm1. Furthermore, this assay endpoint can be referred to as a primary readout, because the performed assay has only produced 1 assay endpoint. To generalize the intended target to other relatable targets, this assay endpoint is annotated to the gpcr intended target family, where the subfamily is rhodopsin-like receptor. […]

[9] = molecular target: rat Vasopressin 1 Receptor (V1), Avpr1a (gene 25107) (UniProt P30560); test: NVS_GPCR_rV1: NovaScreen (NVS) G Protein-Coupled Receptor Assay for rat Vasopressin 1 Receptor (V1) (AID 2283316)
Chain of rat Vasopressin 1 Receptor (V1), Avpr1a (gene 25107) (P30560 whole entry, looked up): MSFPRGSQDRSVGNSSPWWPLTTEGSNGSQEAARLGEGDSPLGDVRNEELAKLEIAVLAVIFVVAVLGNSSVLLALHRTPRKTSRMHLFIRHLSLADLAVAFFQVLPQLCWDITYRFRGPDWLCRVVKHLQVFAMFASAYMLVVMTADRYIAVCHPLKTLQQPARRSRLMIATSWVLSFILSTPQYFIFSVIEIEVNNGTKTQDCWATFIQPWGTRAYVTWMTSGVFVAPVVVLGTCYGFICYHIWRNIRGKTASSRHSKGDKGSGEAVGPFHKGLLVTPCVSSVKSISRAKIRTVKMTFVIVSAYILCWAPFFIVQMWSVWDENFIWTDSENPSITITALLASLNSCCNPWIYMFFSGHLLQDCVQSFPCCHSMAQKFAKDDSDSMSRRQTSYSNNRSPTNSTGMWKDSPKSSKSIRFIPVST
Summary of the method: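 Radioligand binding on rat liver membranes, 1.5 h incubation, filter-based scintillation counting. Single 25 uM screen in duplicate; chemicals meeting threshold (e.g. 30% inhibition) run in concentration-response up to 50 uM.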

[10] = molecular target: Voltage-dependent N-type calcium channel subunit alpha-1B (Rattus norvegicus) (UniProt Q02294); test: NVS_IC_rCaChN: NovaScreen (NVS) Ion Channel Assay for rat Calcium Channel, Type N (CaChN) (AID 2283317)

In the case of `CCN1CCC2(CC1)COc1cc3c(cc12)N(C(=O)c1ccc(-c2ccc(-c4nnc(C)o4)cc2C)cc1)CC3`, the AC50 [1] is reported as 10.7 µM (active), the AC50 [2] is reported as 5.41 µM (active) and the AC50 [3] is reported as 21.2 µM (active). The outcome [4] was “inactive”.
In the case of `Cc1ccccc1N`, the AC50 [5] is reported as 10.8 µM (active).
`C=C(C)C(=O)[O][Sn]([CH2]CCC)([CH2]CCC)[CH2]CCC` was tested, and the outcome [6] was “inactive”, the AC50 [7] was 1.4 µM (active) and the AC50 [8] was 8.6 µM (active). The AC50 [5] was 12.8 µM (active) and the AC50 [4] was 4.13 µM (active).
With `O=C(O)C(Cl)(Cl)Cl` the AC50 [9] was 1.6 µM (active).
For `C[C@@H]1C[C@@H]([C@H](O)CC2CC(=O)NC(=O)C2)C(=O)[C@@H](C)C1`, the outcome [1] was “inactive” and the outcome [3] was “inactive”.
For `O=c1[nH]c(=O)[nH]c(=O)[nH]1`, the outcome [10] was “inactive” and the outcome [4] was “inactive”.
In the case of `O=C(O)C(F)(F)C(F)(F)C(F)(F)C(F)(F)C(F)(F)C(F)(F)F`, the AC50 [9] is reported as 39.2 µM (active).
With `CC(=O)[O][Hg][c]1ccccc1` the AC50 [7] was 16.8 µM (active), the AC50 [8] was 30 µM (active) and the AC50 [5] was 5.92 µM (active). The AC50 [4] was 31.9 µM (active).
`COc1cc2c(cc1OC)[C@@]13CCN4CC5=CCO[C@H]6CC(=O)N2[C@H]1[C@H]6[C@H]5C[C@H]43` was tested, and the AC50 [3] was 25 µM (active).
